We go through 8 sequences from article PMC7862700, “An all-to-all approach to the identification of sequence-specific readers for epigenetic DNA modifications on cytosine”.

What all share (test): DAPPL (digital affinity profiling via proximity ligation, sequencing); 10 mM Tris-HCl pH 7.5, 50 mM NaCl, 1 mM DTT, 4% glycerol, room temperature, 30 min; GST-TFs on glutathione beads, 16-mer random dsDNA library, 0.1% formaldehyde crosslink after washing; high values mean tight binding
Common to all, as to conditions: protein: recombinant; tags: N-terminal GST; dsDNA, one strand shown

One test addresses T1, FLI1 (Homo sapiens, UniProt Q01543 1-452).
T1 sequence: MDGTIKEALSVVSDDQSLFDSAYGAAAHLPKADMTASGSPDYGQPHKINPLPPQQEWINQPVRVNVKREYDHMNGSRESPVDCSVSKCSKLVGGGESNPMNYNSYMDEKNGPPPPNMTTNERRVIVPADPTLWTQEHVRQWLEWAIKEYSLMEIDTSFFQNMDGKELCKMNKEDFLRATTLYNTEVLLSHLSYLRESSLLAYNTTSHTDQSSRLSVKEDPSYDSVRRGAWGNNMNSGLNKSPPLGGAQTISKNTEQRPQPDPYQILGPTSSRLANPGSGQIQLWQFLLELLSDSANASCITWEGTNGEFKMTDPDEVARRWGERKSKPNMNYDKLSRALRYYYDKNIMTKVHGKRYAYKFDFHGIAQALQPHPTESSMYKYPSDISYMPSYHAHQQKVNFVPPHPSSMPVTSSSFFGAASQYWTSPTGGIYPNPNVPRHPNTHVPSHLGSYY
The gist of the method: (§1)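 In yeast, human transcription factors were expressed with a GST fusion, then pulled down on glutathione beads and given DNA barcodes. Pooled with a tag-only sample, they were exposed to 200 nmole of a 16-mer random double-stranded DNA library (Tris/NaCl/DTT/glycerol buffer, room temperature, 30 min), washed, crosslinked with 0.1% formaldehyde, proximity-ligated using BsaI/T4 ligase for 1 h at 37 °C, PCR-amplified and read on an Illumina NextSeq500. Each hexamer's frequency of reads for a factor, divided by the matching frequency for the tag-only sample, gives the binding signal.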

In the next test the target is T2, ELK1 (Homo sapiens, UniProt P19419 1-428).
T2 sequence: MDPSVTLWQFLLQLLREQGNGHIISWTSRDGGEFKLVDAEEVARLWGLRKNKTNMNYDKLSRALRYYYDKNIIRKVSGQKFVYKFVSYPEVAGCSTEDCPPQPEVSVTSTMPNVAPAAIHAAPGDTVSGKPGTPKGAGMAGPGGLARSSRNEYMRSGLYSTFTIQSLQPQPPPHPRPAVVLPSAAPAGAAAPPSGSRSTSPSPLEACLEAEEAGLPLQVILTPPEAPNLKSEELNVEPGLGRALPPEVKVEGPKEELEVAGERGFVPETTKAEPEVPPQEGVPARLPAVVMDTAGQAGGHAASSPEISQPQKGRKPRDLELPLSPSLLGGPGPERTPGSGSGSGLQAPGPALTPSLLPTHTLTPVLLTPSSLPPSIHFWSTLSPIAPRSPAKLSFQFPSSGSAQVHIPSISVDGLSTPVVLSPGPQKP
The gist of the method:
as §1

Another test has as its target T3, GABPA (Homo sapiens, UniProt Q06546 1-454).
T3 sequence: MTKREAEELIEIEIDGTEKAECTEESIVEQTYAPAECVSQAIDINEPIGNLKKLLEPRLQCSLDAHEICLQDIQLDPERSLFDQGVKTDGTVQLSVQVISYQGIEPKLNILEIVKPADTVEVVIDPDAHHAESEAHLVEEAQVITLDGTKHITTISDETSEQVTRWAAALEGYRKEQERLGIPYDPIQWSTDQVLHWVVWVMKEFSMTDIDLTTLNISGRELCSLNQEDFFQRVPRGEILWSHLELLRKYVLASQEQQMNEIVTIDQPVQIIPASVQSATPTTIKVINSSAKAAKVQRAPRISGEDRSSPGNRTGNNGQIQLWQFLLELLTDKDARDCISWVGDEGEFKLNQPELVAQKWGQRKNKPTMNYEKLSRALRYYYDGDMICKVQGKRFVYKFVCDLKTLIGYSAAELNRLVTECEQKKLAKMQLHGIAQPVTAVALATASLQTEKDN
The gist of the method: as §1

Another test has as its target T4, ERG (Homo sapiens, UniProt P11308 1-479).
T4 sequence: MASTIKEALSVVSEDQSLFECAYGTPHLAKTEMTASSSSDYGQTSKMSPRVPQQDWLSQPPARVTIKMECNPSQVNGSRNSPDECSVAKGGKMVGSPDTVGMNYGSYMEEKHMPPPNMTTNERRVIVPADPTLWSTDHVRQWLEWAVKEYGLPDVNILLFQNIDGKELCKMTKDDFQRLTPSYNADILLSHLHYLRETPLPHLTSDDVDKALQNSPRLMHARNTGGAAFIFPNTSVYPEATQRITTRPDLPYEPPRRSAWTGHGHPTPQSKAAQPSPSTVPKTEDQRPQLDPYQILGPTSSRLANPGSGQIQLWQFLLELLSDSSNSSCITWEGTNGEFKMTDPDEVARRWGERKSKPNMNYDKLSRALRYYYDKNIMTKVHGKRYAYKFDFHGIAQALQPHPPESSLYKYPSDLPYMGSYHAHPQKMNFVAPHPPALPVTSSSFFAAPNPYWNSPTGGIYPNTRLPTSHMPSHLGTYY
The gist of the method: as §1

In a further test the target is ELF1 (Homo sapiens, UniProt P32519 1-619). The gist of the method: as §1
The next test has as its target T5, EHF (Homo sapiens, UniProt Q9NZC4 1-300).
T5 sequence: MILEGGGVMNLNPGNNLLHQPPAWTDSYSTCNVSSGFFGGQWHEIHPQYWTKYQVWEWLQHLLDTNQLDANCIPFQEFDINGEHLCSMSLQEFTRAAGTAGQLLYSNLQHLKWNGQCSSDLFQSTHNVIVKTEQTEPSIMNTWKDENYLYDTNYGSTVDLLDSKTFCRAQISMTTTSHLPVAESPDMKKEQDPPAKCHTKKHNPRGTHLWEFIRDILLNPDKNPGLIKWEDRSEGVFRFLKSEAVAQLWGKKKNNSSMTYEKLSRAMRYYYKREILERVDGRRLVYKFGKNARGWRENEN
The method in brief:
as §1

A further test addresses SPI1 (Homo sapiens, UniProt P17947 1-270). The gist of the method: as §1
For a further test, the target named is SPIB (Homo sapiens, UniProt Q01892 1-262). The gist of the method: as §1
A further test deals with T6, ELK3 (Homo sapiens, UniProt P41970 1-407).
T6 sequence: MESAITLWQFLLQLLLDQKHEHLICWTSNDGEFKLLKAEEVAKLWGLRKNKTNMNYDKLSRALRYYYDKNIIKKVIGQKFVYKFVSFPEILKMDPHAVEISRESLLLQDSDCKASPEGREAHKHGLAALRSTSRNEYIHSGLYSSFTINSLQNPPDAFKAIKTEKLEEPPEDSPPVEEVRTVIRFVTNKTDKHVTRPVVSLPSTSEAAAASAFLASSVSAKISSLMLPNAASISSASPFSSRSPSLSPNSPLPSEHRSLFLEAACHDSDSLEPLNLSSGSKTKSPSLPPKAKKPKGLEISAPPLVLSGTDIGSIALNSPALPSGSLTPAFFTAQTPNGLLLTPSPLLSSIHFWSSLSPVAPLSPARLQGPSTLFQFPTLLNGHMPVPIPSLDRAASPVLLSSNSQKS
The gist of the method: as §1

SPIB, sequence (Q01892 whole entry): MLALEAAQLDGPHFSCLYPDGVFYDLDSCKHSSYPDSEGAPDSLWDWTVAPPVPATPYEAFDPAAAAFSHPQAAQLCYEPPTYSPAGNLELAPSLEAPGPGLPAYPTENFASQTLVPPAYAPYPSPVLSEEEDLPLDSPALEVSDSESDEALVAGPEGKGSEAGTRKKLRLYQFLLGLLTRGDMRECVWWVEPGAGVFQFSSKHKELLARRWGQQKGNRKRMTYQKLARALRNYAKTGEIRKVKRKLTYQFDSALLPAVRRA
ELF1, sequence (P32519 whole entry): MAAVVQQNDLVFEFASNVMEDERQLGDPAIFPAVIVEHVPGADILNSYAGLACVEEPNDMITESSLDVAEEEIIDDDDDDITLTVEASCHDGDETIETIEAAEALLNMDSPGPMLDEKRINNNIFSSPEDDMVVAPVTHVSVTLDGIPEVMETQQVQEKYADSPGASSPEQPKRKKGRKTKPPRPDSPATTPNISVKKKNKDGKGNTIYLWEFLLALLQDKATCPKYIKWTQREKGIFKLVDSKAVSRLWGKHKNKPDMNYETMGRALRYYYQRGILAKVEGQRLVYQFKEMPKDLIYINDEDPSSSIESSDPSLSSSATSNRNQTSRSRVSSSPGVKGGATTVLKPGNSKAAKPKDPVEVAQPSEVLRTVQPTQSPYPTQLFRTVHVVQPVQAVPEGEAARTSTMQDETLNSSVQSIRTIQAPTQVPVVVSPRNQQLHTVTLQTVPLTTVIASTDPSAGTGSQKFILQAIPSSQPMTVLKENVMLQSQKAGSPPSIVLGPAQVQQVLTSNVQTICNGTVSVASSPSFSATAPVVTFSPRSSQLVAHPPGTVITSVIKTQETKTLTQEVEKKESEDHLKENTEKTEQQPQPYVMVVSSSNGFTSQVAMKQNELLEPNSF

Turning to TCTCCC, the binding signal in the test with FLI1 is 1.66 fold enrichment (6-mer frequency, TF over GST control); with ELK1, 1.68 fold enrichment (6-mer frequency, TF over GST control); with GABPA it was 1.74 fold enrichment (6-mer frequency, TF over GST control); in the test with ERG, 1.54 fold enrichment (6-mer frequency, TF over GST control); with ELF1, 1.63 fold enrichment (6-mer frequency, TF over GST control); with EHF, 1.73 fold enrichment (6-mer frequency, TF over GST control). Moreover, the binding signal is 1.47 fold enrichment (6-mer frequency, TF over GST control) with SPI1; 1.71 fold enrichment (6-mer frequency, TF over GST control) with SPIB; 1.75 fold enrichment (6-mer frequency, TF over GST control) with ELK3.
GCTTCG: the binding signal is 1.3 fold enrichment (6-mer frequency, TF over GST control) in the test with FLI1; 1.46 fold enrichment (6-mer frequency, TF over GST control) with ELK1; 1.35 fold enrichment (6-mer frequency, TF over GST control) with GABPA; 1.36 fold enrichment (6-mer frequency, TF over GST control) with ERG; 1.32 fold enrichment (6-mer frequency, TF over GST control) with ELF1; 1.26 fold enrichment (6-mer frequency, TF over GST control) with EHF. Also, the binding signal in the test with SPI1 is 1.26 fold enrichment (6-mer frequency, TF over GST control); with SPIB, 1.3 fold enrichment (6-mer frequency, TF over GST control); with ELK3, 1.4 fold enrichment (6-mer frequency, TF over GST control).
As for GATCCT, the binding signal with FLI1 is 1.28 fold enrichment (6-mer frequency, TF over GST control); in the test with ELK1 it was 1.2 fold enrichment (6-mer frequency, TF over GST control); with GABPA, 1.3 fold enrichment (6-mer frequency, TF over GST control); in the test with ERG, 1.38 fold enrichment (6-mer frequency, TF over GST control); in the test with ELF1 it was 1.26 fold enrichment (6-mer frequency, TF over GST control); with EHF, 1.28 fold enrichment (6-mer frequency, TF over GST control). For the same sequence, the binding signal in the test with SPI1 was 1.24 fold enrichment (6-mer frequency, TF over GST control); with SPIB, 1.33 fold enrichment (6-mer frequency, TF over GST control); with ELK3, 1.31 fold enrichment (6-mer frequency, TF over GST control).
With CCTGAT, the binding signal in the test with FLI1 was 1.27 fold enrichment (6-mer frequency, TF over GST control); with ELK1, 1.56 fold enrichment (6-mer frequency, TF over GST control); with GABPA it was 1.5 fold enrichment (6-mer frequency, TF over GST control); with ERG, 1.42 fold enrichment (6-mer frequency, TF over GST control); with ELF1, 1.38 fold enrichment (6-mer frequency, TF over GST control); in the test with EHF, 1.45 fold enrichment (6-mer frequency, TF over GST control). The binding signal was 1.5 fold enrichment (6-mer frequency, TF over GST control) with SPI1; 1.6 fold enrichment (6-mer frequency, TF over GST control) in the test with SPIB; 1.45 fold enrichment (6-mer frequency, TF over GST control) in the test with ELK3.
For the sequence TTGCTT, the binding signal in the test with FLI1 is 1.32 fold enrichment (6-mer frequency, TF over GST control); with ELK1, 1.15 fold enrichment (6-mer frequency, TF over GST control); in the test with GABPA, 1.36 fold enrichment (6-mer frequency, TF over GST control); in the test with ERG it was 1.3 fold enrichment (6-mer frequency, TF over GST control); with ELF1 it was 1.21 fold enrichment (6-mer frequency, TF over GST control); with EHF it was 1.2 fold enrichment (6-mer frequency, TF over GST control). Also, the binding signal with SPI1 was 1.29 fold enrichment (6-mer frequency, TF over GST control); with SPIB it was 1.35 fold enrichment (6-mer frequency, TF over GST control); in the test with ELK3, 1.26 fold enrichment (6-mer frequency, TF over GST control).
For the sequence ACTTTA, the binding signal with FLI1 was 1.12 fold enrichment (6-mer frequency, TF over GST control); in the test with ELK1, 1.26 fold enrichment (6-mer frequency, TF over GST control); with GABPA, 1.29 fold enrichment (6-mer frequency, TF over GST control); in the test with ERG, 1.17 fold enrichment (6-mer frequency, TF over GST control); with ELF1, 1.21 fold enrichment (6-mer frequency, TF over GST control); in the test with EHF, 1.2 fold enrichment (6-mer frequency, TF over GST control). Moreover, the binding signal is 1.33 fold enrichment (6-mer frequency, TF over GST control) in the test with SPI1; 1.19 fold enrichment (6-mer frequency, TF over GST control) with SPIB; 1.22 fold enrichment (6-mer frequency, TF over GST control) with ELK3.
As to GCCTCT, the binding signal in the test with FLI1 is 1.39 fold enrichment (6-mer frequency, TF over GST control); in the test with ELK1, 1.38 fold enrichment (6-mer frequency, TF over GST control); with GABPA, 1.37 fold enrichment (6-mer frequency, TF over GST control); with ERG it was 1.35 fold enrichment (6-mer frequency, TF over GST control); with ELF1, 1.36 fold enrichment (6-mer frequency, TF over GST control); in the test with EHF it was 1.29 fold enrichment (6-mer frequency, TF over GST control). Besides, the binding signal with SPI1 is 1.31 fold enrichment (6-mer frequency, TF over GST control); in the test with SPIB it was 1.42 fold enrichment (6-mer frequency, TF over GST control); in the test with ELK3, 1.32 fold enrichment (6-mer frequency, TF over GST control).
Consider ATTTCG, for which the binding signal with FLI1 was 1.24 fold enrichment (6-mer frequency, TF over GST control); in the test with ELK1, 1.25 fold enrichment (6-mer frequency, TF over GST control); with GABPA, 1.29 fold enrichment (6-mer frequency, TF over GST control); in the test with ERG it was 1.25 fold enrichment (6-mer frequency, TF over GST control); in the test with ELF1, 1.3 fold enrichment (6-mer frequency, TF over GST control); in the test with EHF, 1.35 fold enrichment (6-mer frequency, TF over GST control). Moreover, the binding signal was 1.29 fold enrichment (6-mer frequency, TF over GST control) with SPI1; 1.37 fold enrichment (6-mer frequency, TF over GST control) in the test with SPIB; 1.21 fold enrichment (6-mer frequency, TF over GST control) with ELK3.
